JMJD2A Tudor inh – blocks the human JMJD2A Tudor domain; O75164; AlphaScreen JMJD2A-Tudor / H3K4me3 peptide binding; Potency, µM (series often up to 114 µM), usual class: inhibitors; actives 4.4% (n = 390,000); further: nearly all actives have a fitted effect of over 50% in size
PI5P4K alpha inh – inhibitors of human PI5P4K alpha; max response, %; P48426; PI5P4Kalpha enzyme, ADP-Glo luminescence, 60 min; hits give low values; actives 1.2% (n = 330,000); AID 652105; active means max response of -50% or lower; inconclusive means between -30% and -50%; inactive means -30% or higher; further: value at the top dose of about 77 µM
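PI5P4Kalpha ADP-Glo assay; 5 microM ATP final; 60 min RT reaction; HEPES pH 7.4/EGTA/CHAPS, 5% DMSO; controls lacking substrate or enzyme; luminescent end-point.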
HP1b binding inh – HP1-beta chromodomain-methylated histone interaction inhibition. P83916. AlphaScreen HP1-beta / biotin-H3K9me3 peptide binding. Potency, µM (highest dose often 114 µM), hits mostly inhibitors. actives 0.56% (n = 390,000). AID 540317; further: nearly all actives have a fitted effect of over 70% in size
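Compound inhibition of the preformed complex between 50 nM HP1-beta and 50 nM biotinylated H3K9me3 peptide was read by AlphaScreen. Buffer was PBS pH 7.4 with 0.01% Tween-20. Incubations ran 30 min at room temperature, with 10 ug/mL donor/acceptor beads.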
G9a inh – G9a (human) methyltransferase inhibition; G9a H3K9 monomethylation, AlphaScreen, 2 h; Potency, µM (titrated, usually from 102 µM), hits mostly inhibitors; actives 8.8% (n = 350,000); AID 504332; further: nearly all actives have a fitted effect of over 75% in size
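G9a (20 nM) was preincubated 15 min with compound, then reacted 2 h at room temperature with 500 nM biotin-H3K9 peptide and 20 µM SAM. Monomethyl-H3K9 detected by AlphaScreen using anti-H3K9me1 antibody.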
L3MBTL1 inh-1 – L3MBTL1 (human) inhibition; Potency, µM (titrated, usually from 57.1 µM), usual class: inhibitors; AID 485360; Q9Y468; actives 0.66% (n = 230,000); AlphaScreen L3MBTL1–H3K9me1 peptide binding; further: nearly all actives have a fitted effect of over 60% in size
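L3MBTL1 (50 nM) pre-complexed 30 min with biotinylated H3(1-15)K9me1 peptide (75 nM), then compounds added for 30 min at room temperature; AlphaScreen streptavidin donor/nickel chelate acceptor beads (10 ug/mL final) read after 30 min dark incubation.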
BAZ2B block – blocks human BAZ2B | Q9UIF8 | AlphaScreen BAZ2B-H3K14Ac peptide displacement | Potency, µM (top dose mostly 114 µM), usual class: inhibitors | actives 4.4% (n = 360,000); further: nearly all actives have a fitted effect of over 60% in size
Target sequence (Q9UIF8 whole entry, looked up): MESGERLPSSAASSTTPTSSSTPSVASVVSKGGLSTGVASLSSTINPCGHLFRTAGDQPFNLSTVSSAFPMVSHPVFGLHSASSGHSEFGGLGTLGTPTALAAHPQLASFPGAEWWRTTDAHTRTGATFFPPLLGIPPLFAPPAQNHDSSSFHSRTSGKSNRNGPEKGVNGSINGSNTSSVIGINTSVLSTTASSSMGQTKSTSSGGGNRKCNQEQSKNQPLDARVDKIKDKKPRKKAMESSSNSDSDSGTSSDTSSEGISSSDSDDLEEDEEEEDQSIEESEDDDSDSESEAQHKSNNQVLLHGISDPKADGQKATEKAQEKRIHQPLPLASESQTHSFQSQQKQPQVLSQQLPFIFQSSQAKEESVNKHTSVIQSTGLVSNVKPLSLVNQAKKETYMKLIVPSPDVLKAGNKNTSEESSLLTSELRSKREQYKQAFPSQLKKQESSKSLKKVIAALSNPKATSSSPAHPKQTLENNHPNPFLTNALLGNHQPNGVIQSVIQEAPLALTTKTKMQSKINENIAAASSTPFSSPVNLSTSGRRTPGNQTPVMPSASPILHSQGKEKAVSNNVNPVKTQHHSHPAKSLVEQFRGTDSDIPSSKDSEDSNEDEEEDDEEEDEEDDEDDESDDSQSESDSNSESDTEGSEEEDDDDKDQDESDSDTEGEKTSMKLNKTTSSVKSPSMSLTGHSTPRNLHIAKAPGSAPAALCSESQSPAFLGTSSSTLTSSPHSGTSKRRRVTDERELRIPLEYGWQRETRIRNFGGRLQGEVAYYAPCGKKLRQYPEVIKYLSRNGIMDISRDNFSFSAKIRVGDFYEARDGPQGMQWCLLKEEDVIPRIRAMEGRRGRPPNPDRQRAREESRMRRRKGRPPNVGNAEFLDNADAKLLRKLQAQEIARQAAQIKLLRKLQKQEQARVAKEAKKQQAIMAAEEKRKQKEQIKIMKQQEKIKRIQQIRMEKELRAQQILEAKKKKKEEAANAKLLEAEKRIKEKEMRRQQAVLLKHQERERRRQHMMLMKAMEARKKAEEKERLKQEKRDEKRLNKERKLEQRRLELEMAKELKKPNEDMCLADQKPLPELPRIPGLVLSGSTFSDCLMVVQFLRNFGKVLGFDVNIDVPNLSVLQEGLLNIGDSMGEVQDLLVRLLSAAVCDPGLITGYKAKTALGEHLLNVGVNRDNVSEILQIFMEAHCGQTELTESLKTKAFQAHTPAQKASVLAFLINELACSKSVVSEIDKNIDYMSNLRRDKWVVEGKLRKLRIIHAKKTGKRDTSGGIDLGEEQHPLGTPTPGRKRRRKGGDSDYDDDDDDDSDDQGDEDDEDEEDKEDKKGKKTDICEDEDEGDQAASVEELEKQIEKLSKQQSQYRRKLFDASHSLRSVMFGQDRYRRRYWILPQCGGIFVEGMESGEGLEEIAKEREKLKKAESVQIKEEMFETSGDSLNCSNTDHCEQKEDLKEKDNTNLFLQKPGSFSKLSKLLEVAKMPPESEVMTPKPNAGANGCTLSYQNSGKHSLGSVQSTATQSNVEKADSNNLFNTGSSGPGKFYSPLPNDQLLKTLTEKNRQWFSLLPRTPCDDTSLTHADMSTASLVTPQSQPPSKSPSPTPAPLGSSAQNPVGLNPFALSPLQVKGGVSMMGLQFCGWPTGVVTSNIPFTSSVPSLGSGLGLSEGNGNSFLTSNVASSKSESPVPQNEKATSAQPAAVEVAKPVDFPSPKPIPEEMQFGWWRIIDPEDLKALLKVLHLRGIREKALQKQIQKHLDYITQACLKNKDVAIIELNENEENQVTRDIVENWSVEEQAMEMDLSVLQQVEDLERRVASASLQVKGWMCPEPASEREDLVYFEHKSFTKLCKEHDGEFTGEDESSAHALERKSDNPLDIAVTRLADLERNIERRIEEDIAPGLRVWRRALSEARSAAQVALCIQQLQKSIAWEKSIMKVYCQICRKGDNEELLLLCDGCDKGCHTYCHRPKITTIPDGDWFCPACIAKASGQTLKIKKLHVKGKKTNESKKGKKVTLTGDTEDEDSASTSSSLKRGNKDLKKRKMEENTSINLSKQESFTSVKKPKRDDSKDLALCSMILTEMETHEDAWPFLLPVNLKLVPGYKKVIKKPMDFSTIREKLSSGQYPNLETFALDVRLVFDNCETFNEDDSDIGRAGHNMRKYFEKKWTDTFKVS
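Protein-peptide AlphaScreen: BAZ2B 50 nM, b-H3K14Ac 50 nM, 1x PBS pH 7.4 + 0.01% Tween-20. Preincubation 30 min RT; cpd 30 min RT (top 110 uM); beads 20 min RT, light-protected.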
L3MBTL1 inh-2 – L3MBTL1 binding inhibition validated. AID 540279. shares compounds with L3MBTL1 inh-1. L3MBTL1 methyl-lysine binding inhibition, biochemical qHTS. actives 91% (n = 500). Potency, µM, hits mostly inhibitors; further: nearly all actives have a fitted effect of over 70% in size
L3MBTL1 ctr – AlphaScreen signal inhibition, L3MBTL1 hit counter-screen. Potency, µM (doses to about 57.1 µM), hits mostly inhibitors. AlphaScreen counterscreen, signal inhibition. 500 tested, under 10 active. shares compounds with L3MBTL1 inh-1
Hits are given with their value; - = inactive; ? = inconclusive; . = no result shown; [ ] = another dose, or the depositor's remark. Only some compounds are listed: those with a hit (about 11% of all), similar ones and a draw of the others. Unless noted, the call rests on the fitted dose curve; in most records, active means well fitted curve in the direction sought with a large enough effect; inconclusive means small, poorly fitted or top-dose-only effect, or another doubt; inactive means no such curve, though single readings can be large; an effect the other way counts as inactive or inconclusive.

SMILES	JMJD2A Tudor inh	PI5P4K alpha inh	HP1b binding inh	G9a inh	L3MBTL1 inh-1	BAZ2B block	L3MBTL1 inh-2	L3MBTL1 ctr
COc1ccc(Cc2nnc(NC(=O)Cc3cccs3)s2)cc1OC	-	-92	?	?	6.3µM	28µM	11	-
COc1cc(/C=C2\CCCc3c2nc2ccccc2c3C(=O)O)cc(Br)c1O	-	-	-	39.8µM	.	?	.	.
CCOC(=O)CNS(=O)(=O)c1cc(-c2nn(C)c(=O)c3ccccc23)ccc1C	?	?	-	?	28µM	56µM	?	?
COc1ccccc1CNC(=O)COC(=O)/C=C/c1ccc(OC(F)F)c(OC)c1	-	-	-	-[0.501 µM]	-	-	.	.
N#C/C(=C/c1cccn1-c1cccc(C(=O)O)c1)c1ccc(Cl)cc1	8.9µM	-	?	?	25µM	45µM	24	?
CCS(=O)(=O)N1CCc2cc(C(=O)N3CCN(c4cccc(C(F)(F)F)c4)CC3)ccc21	-	.	-	?	.	?	.	.
COC(=O)C1=C[C@@H](C(=O)OC)C2C3=C(C(=O)[C@@]2(C)NC(=O)c2ccccc2)[C@H](C)n2c(=O)n(-c4ccccc4)c(=O)n2[C@@H]3C1 (some centres undefined)	-	.	-	.	.	.	.	.
CCc1oc2ccccc2c1C(=O)c1cc(I)c(O)c(I)c1	.	.	.	-	.	.	.	.
OC(c1ccccn1)(c1ccccn1)c1ccccn1	56µM	-	-	-	16µM	22µM	21	-
O=C(/C=C/c1ccccc1)Oc1ccc(C(=S)N2CCOCC2)cc1	-[11.4 µM]	-	-	-	.	-	.	.
COC(=O)c1ccccc1NC(=O)CSc1nc(N)cc(=O)[nH]1	?	?	?	50µM	25µM	56µM	11	?
Cc1cccc(C)c1OCC(=O)Nc1nc(-c2ccc(Br)cc2)ns1	-	.	-	-	.	-	.	.
Cc1ccc(S(=O)(=O)N2CCN(C(=O)/C=C/c3ccco3)CC2)cc1	79µM	-	?	45µM	28µM	50µM	27	-
COc1ccccc1N1CCN(c2ncnc3c2c(-c2ccccc2)cn3-c2cccc(C)c2)CC1	-	.	-	-	.	?	.	.
Cc1cccc(NC(=O)/C(=C\c2ccc([N+](=O)[O-])o2)NC(=O)c2ccc(Cl)cc2)c1	35µM	?	?	?	28µM	50µM	13	-
O=C(/C=C/c1ccco1)Nc1cc(Cl)ccc1C(=O)O	?	?	-	8.9µM	28µM	?	11	-
COc1ccc(-c2cn3c(n2)sc2cc(C(=O)NCCC4=CCCCC4)ccc23)cc1	-	.	-	-	.	-	.	.
Cc1cccc(C)c1NC(=O)CN(C)C(=O)c1ccc(N2C(=O)CCC2=O)cc1	-	-	-	?	-	-	.	.
COc1ccc(Cl)cc1NC(=O)COC(=O)c1cc(NS(=O)(=O)c2cccs2)ccc1O	-	-	-	-	40µM	-	?	-
COc1cnc(-c2ccccn2)[nH]c1=O	40µM	-	-	-	10µM	1.3µM	21	-
c1coc(-c2nc3ccccc3nc2-c2ccco2)c1	?	.	-	8.9µM	32µM	71µM	?	-
C=CCn1c(SCC(=O)NCc2ccco2)nnc1C1CCCCC1	-	-	-	-	-	-	.	.
N#CC(C#N)=Cc1cccn1-c1ccc(C(=O)O)cc1	?	?	?	11µM	2µM	20µM	3	-
O=C(O)CN1C(=O)/C(=C/c2ccc(SCc3ccccc3)o2)SC1=S	56µM	?	?	18µM	2.2µM	25µM	4.7	?
Cc1cccc(NCc2ccc(O)c3ncccc23)c1C	?	?	-	0.4µM	25µM	56µM	9.5	-
SMILES	JMJD2A Tudor inh	PI5P4K alpha inh	HP1b binding inh	G9a inh	L3MBTL1 inh-1	BAZ2B block	L3MBTL1 inh-2	L3MBTL1 ctr
CCCCCn1c(=O)[nH]c2cc(C(=O)N3CCN(c4cccc(C(F)(F)F)c4)CC3)ccc2c1=O	-	.	-	-	.	-	.	.
COc1ccc(-c2nnc(SCc3ccccn3)n2C)cc1	-[11.4 µM]	-	-	-	-	-	.	.
Cc1noc(C)c1-c1nccc(N2CCN(C)CC2)n1	.	.	.	-[0.501 µM]	.	.	.	.
N#C/C(=C\c1ccc(O)c(O)c1)C(=O)c1ccc(O)c(O)c1	0.71µM	-60	?	2.2µM	0.5µM	2.2µM	0.075	?
CCCCn1c(NS(=O)(=O)c2ccc(C)cc2)c(S(=O)(=O)c2ccccc2)c2nc3ccccc3nc21	-	-	-	?	5µM	-	21	-
CC(CNc1ccccc1O)C(=O)O (centres undefined)	3.2µM	-	50µM	16µM	28µM	50µM	11	-
O=C(O)CCCN1C(=O)/C(=C\c2ccco2)SC1=S	79µM	-	?	45µM	25µM	?	?	-
Cn1cccc1/C=C1\SC(=S)N(CC(=O)O)C1=O	-	-	-	-	-	-	.	.
CCOC(=O)c1sc(=S)n(-c2ccccc2Cl)c1SC	-	.	-	-	-	-	.	.
Oc1c(Br)cc(Br)cc1CNc1cccc2cccnc12	?	-	-	.	35µM	?	?	-
CCOC(=O)/C(=N\Nc1ccccc1Cl)N1CC(C)OC(C)C1 (centres undefined)	-	-	-	-	.	?	.	.
O=C1C=C(O)CC(c2ccco2)C1 (centres undefined)	56µM	-	-	?	14µM	?	3	-
C=Cc1ccc(CN2C(=O)N(c3ccc(C)c(C)c3)S(=O)(=O)c3ccccc32)cc1	-	.	-	-	.	-	.	.
Cc1cccc(NC(=O)CCC(=O)N/N=C/c2cc([N+](=O)[O-])ccc2O)c1	-	-	?	-	-	-	.	.
CC(C)S(=O)(=O)C1=NSC2=NC(=O)/C(=C\c3ccc(-c4cccc(C(=O)O)c4)o3)C(=N)N21	?	-104	-	40µM	13µM	79µM	3.8	-
CCNC(=O)c1c(NC(=O)c2nc(S(=O)(=O)CC)ncc2Cl)sc2c1CCCC2	-	.	-	-	.	-	.	.
O=C(c1cc(-c2ccc(Cl)c(Cl)c2)on1)N1CCCCCC1	-	-	-	-	.	-	.	.
Cc1nnc(N2C(=O)c3oc4ccccc4c(=O)c3C2c2ccco2)s1 (centres undefined)	-	-	-	20µM	22µM	-	?	-
CCN1C(=O)[C@H]2[C@@H](c3ccc(-c4ccc(OC)cc4)c(OC)c3)N[C@@](Cc3ccccc3)(C(=O)OC)[C@H]2C1=O	-	-	-	.	-	.	.	.
COc1ccc(OC)c(N2C(=O)[C@@H]3C(c4ccccc4Cl)=NO[C@@H]3C2=O)c1	?	-66	18µM	-[2.33 µM]	3.5µM	32µM	3	-
COc1cccc(CCNC(=O)c2cnc3sc(N4CCCC4)nn3c2=O)c1	-	.	-	-	.	-	.	.
COc1ccc(C(N)c2nccc3cc(OC)c(OC)cc23)cc1OC (centres undefined)	56µM	-	-	.	28µM	14µM	12	?
CC(C)Nc1ccc(Nc2ccnc3cc4ccccc4cc23)cc1	11µM	-	25µM	8.9µM	14µM	16µM	21	-
Cc1nn(-c2ccccc2)c(C)c1C=O	-	-	-	-	-	-	.	.
